{"source": "PubChem BioAssay (NCI)", "note": "This is part of a sample that, as a whole, favours compounds with a hit. Of some 83,000 tested, about 20% had one in any assay.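 Plates (96-well) were seeded with cells, treated with compound at one concentration, and incubated for 48 hours before percent growth was determined.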 Activity calls are given as the source filed them. How the source made its calls: active means growth percent below 10; inactive means the rest.", "data": [{"tested_on": "NCI-H522 lung", "assay": "NCI-60 one-dose screen, 48 h (100 = growth as untreated, 0 = no growth, -100 = all killed)", "conditions": "10 µM", "values": [{"smiles": "COc1cc2c3c(n(CCCNCCO)c(=O)c2cc1OC)-c1nc2c(cc1C3=O)OCO2", "growth": "2.99% (active)"}, {"smiles": "COc1ccc2[nH]cc(/C=N/Nc3ccc(Br)cn3)c2c1", "growth": "38.5% (inactive)"}, {"smiles": "O=C(Cn1cc(CSc2nnc3oc4ccccc4n23)nn1)Nc1cccc(Cl)c1", "growth": "47.6% (inactive)"}, {"smiles": "O=C(NO)c1ccc(Cn2ccc3c(Nc4ccccc4)ncnc32)cc1", "growth": "-40.4% (active)"}, {"smiles": "COc1ccc(-c2nc(-c3ccccc3)c(-c3ccccc3)n2-c2ccc(S(=O)(=O)Nc3ncccn3)cc2)cc1OC", "growth": "89% (inactive)"}, {"smiles": "O=C(CSc1ccc(-c2ccc(Cl)cc2)nn1)Nc1ccc(Cl)c(C(F)(F)F)c1", "growth": "55.1% (inactive)"}, {"smiles": "CC1(C)[C@@H](NCO)CC[C@]2(C)[C@H]3C(=O)C=C4[C@@H]5C[C@](C)(CO)CC[C@]5(C)CC[C@@]4(C)[C@]3(C)CC[C@@H]12", "growth": "72.7% (inactive)"}, {"smiles": "Cn1cc(-c2cc(N)n3nc(-c4c[nH]c5ccc(Br)cc45)cc3n2)c2cccnc21", "growth": "-82.8% (active)"}, {"smiles": "Nc1nnc(-c2c[nH]c3ncccc23)c(-c2c[nH]c3ccc(Br)cc23)n1", "growth": "47.9% (inactive)"}, {"smiles": "N#Cc1ccc(-c2nn(-c3ccc(C(=O)O)cc3)cc2CNc2ccc(Cl)cc2)cc1", "growth": "81.3% (inactive)"}, {"smiles": "O=C(c1ccc(O)cc1)C1[C@H](c2ccccc2Br)[C@@H](c2ccccc2)NC12C(=O)Nc1ccc(Cl)cc12", "note": "(some centres not stated)", "growth": "-47.1% (active)"}, {"smiles": "COc1nccnc1NS(=O)(=O)c1ccc(NC2=C(Cl)C(=O)c3nc(C)ccc3C2=O)cc1", "growth": "88% (inactive)"}, {"smiles": "CCOC(=O)C1=C(N)N(c2ccc(Cl)cc2)C2=C(C(=O)CC(C)(C)C2)C1c1ccc(N2CCOCC2)cc1", "note": "(configuration not stated)", "growth": "89.3% (inactive)"}, {"smiles": "CN(C(=O)c1ccc(C(C)(C)C)cc1)c1sc2c(c1C#N)CCC(=O)C2", "growth": "-45.8% (active)"}, {"smiles": "Cc1cc(C)nc(SCC(=O)Nc2ccc(S(N)(=O)=O)cc2)n1", "growth": "95.9% (inactive)"}, {"smiles": "COc1ccc2[nH]c(O)c(N=NC(=O)c3cc(-c4ccc(C)cc4)nc4ccccc34)c2c1", "growth": "99.5% (inactive)"}, {"smiles": "O=C1Nc2ccc(Cl)cc2/C1=C/c1cccc(OCc2ccccn2)c1", "growth": "-75.5% (active)"}, {"smiles": "Nc1nc(-c2ccccc2)cs1", "growth": "-4.11% (active)"}, {"smiles": "COc1ccc2c3nc4cc(C)c(C)cc4nc3n(CCN(C)C)c2c1", "growth": "-22.4% (active)"}, {"smiles": "O=C(c1ccc(Cl)cc1)C1[C@H](c2ccc(Br)cc2)[C@@H](c2ccccc2)NC12C(=O)Nc1ccc(Cl)cc12", "note": "(some centres not stated)", "growth": "-79.5% (active)"}, {"smiles": "CC(=O)Nc1ccc(-c2cn(-c3cccc(C(=O)Nc4ccc(Cl)c(C(F)(F)F)c4)c3)nn2)cn1", "growth": "-63.2% (active)"}, {"smiles": "COc1ccc2nc(Cl)c(-c3cc(-c4ccccc4)nc(N)n3)cc2c1", "growth": "46.8% (inactive)"}, {"smiles": "CN1CCN(c2ccc(Nc3nc(NCCCNC(=O)C4CCCCC4)c4sccc4n3)cc2)CC1", "growth": "79.4% (inactive)"}, {"smiles": "COc1ccc(NC(=O)CSc2nnc(-c3ccc4nc(-c5ccc(Cl)cc5)[nH]c4c3)o2)cc1", "growth": "22.6% (inactive)"}, {"smiles": "CCCCCc1ccc(S(=O)(=O)Nc2cc(-c3csc(N(C)C(C)=O)n3)ccc2N2CCN(C)CC2)cc1", "growth": "32.8% (inactive)"}, {"smiles": "COc1ccc(NC(=O)Nc2ccc(OCC(=O)N=Nc3c(O)[nH]c4ccc([N+](=O)[O-])cc34)cc2)cc1", "growth": "0.434% (active)"}, {"smiles": "O=S(=O)(Nc1ncccn1)c1ccc(-n2c(-c3ccccc3)nc(-c3ccccc3)c2-c2ccccc2)cc1", "growth": "94.4% (inactive)"}, {"smiles": "O=c1oc2ccc(-c3ccc(F)cc3F)cc2c(=O)n1-c1ccc(Cl)c(C(F)(F)F)c1", "growth": "-12.6% (active)"}, {"smiles": "CN1CCN(Cc2ccc(C(=O)Nc3cccc(Nc4ccc5c(O)cccc5n4)c3)cc2C(F)(F)F)CC1", "growth": "-83.9% (active)"}, {"smiles": "O=C(c1ccc(-n2c(=O)[nH]c3ccccc3c2=O)cc1)N1CCOCC1", "growth": "101% (inactive)"}, {"smiles": "Cc1ccc(C(=O)Nc2ccc(-n3c(C)nc4c(cnn4-c4ccccc4)c3=O)cc2)cc1", "growth": "71.2% (inactive)"}, {"smiles": "O=C(Nc1ccccc1)Nc1nc2ccccc2s1", "growth": "72.3% (inactive)"}, {"smiles": "COc1cc2c(c(OC)c1OC)C(=O)CC(c1cccc(NC(=O)c3cccc(N)c3)c1)O2", "note": "(configuration not stated)", "growth": "61% (inactive)"}, {"smiles": "CCN1CCN(Cc2ccc(C(=O)Nc3cccc(-c4cn(-c5ccc6oc(=O)ccc6c5)nn4)c3)cc2C(F)(F)F)CC1", "growth": "-100% (active)"}, {"smiles": "CCOC(=O)C1NN(c2ccc(S(N)(=O)=O)cc2)c2nc3nc(-c4cccs4)cc(-c4cccs4)c3c(=O)n21", "note": "(configuration not stated)", "growth": "77.2% (inactive)"}, {"smiles": "O=c1c2ccccc2nc(COc2ccccc2)n1/N=C/c1ccc(N2CCCC2)cc1", "growth": "81.7% (inactive)"}, {"smiles": "COc1ccc(-c2ccc(/C=N/NC(=O)c3[nH]c4ccc(Br)cc4c3-c3ccccc3)s2)cc1", "growth": "82.9% (inactive)"}]}]}
